The test system of one experiment is WaGa. Put plainly: qHTS assay to identify novel small-molecules to repurpose for Merkel cell carcinoma treatment (AID 1296009). Note: nearly all actives have a fitted effect of over 60% in size. Note: potency is the fitted concentration of half-maximal effect. Conditions: MCC and control cell lines, CellTiter-Glo viability, 72 h; series mostly up to 46 µM. The essentials:
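After compound transfer in DMSO, plates were kept 72 hr at 37 degree celsius. Luminescent ATP signal from CellTiter-Glo served as viability measure, normalized against DMSO and no-cell controls.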
A general note: qHTS replaces the single test concentration by a dilution series.

A further experiment relates to C33A. Put plainly: Primary qHTS to identify gynecologic anti-cancer compounds using libraries of approved drugs and bioactive compounds (AID 1345084). Note: % is set by controls: 0 for no effect and ±100 for the full control effect; nearly all actives have a fitted effect of over 55% in size. The note with it: Gynecologic cancer cell panel viability, ATPlite luminescence, 48 h; series mostly up to 57.5 µM. The essentials: (§1)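 In this quantitative HTS, cell killing is estimated from loss of ATP-dependent luciferase light. Cells see five compound concentrations over a 48 h exposure.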

The subject of another experiment is CAOV3. The description is as above. The note with it: Gynecologic cancer cell panel viability, ATPlite luminescence, 48 h; series mostly up to 57.5 µM. The essentials: as §1
A further experiment deals with CASKI. The description is as above. Conditions: Gynecologic cancer cell panel viability, ATPlite luminescence, 48 h; series mostly up to 57.5 µM. In short, it runs like this:
as §1
A general note: Cellular ATP, detected with luciferase, serves as a proxy for viable cell number.

Another experiment has as its system Es-2. The experiment is described as above. The note with it: Gynecologic cancer cell panel viability, ATPlite luminescence, 48 h; series mostly up to 57.5 µM. The essentials:
as §1

A further experiment deals with HeLa. The description is as above. Conditions: Gynecologic cancer cell panel viability, ATPlite luminescence, 48 h; series mostly up to 57.5 µM. In short, it runs like this:
as §1

The subject of another experiment is Hek293T. The experiment is described as above. Conditions: Gynecologic cancer cell panel viability, ATPlite luminescence, 48 h, control line for the selectivity index; series mostly up to 57.5 µM. In short, it runs like this:
as §1

Another experiment concerns JEG-3. The description is as above. The note with it: Gynecologic cancer cell panel viability, ATPlite luminescence, 48 h; series mostly up to 57.5 µM. The essentials: as §1
In the next experiment the test system is OV90. Described as above. The note with it: Gynecologic cancer cell panel viability, ATPlite luminescence, 48 h; series mostly up to 57.5 µM. The essentials:
as §1

A further experiment deals with PA-1. The description is as above. The note with it: Gynecologic cancer cell panel viability, ATPlite luminescence, 48 h; series mostly up to 57.5 µM. The essentials: as §1
A further experiment has as its system SKOV3. The description is as above. The note with it: Gynecologic cancer cell panel viability, ATPlite luminescence, 48 h; series mostly up to 57.5 µM. In short, it runs like this:
as §1

For another experiment, the system named is Tov-21-G. The description is as above. Conditions: Gynecologic cancer cell panel viability, ATPlite luminescence, 48 h; series mostly up to 57.5 µM. In short, it runs like this:
as §1

The next experiment concerns Tov112D. The description is as above. Conditions: Gynecologic cancer cell panel viability, ATPlite luminescence, 48 h; series mostly up to 57.5 µM. In short, it runs like this:
as §1

The nature of experiment [1]: Drug repurposing screens with cells derived from glioblastoma tumor samples (AID 1345199). Note: % is set by controls: 0 for no effect and ±100 for the full control effect; nearly all actives have a fitted effect of over 40% in size. The note with it: GBM patient neurospheres viability, ATP luminescence, 48 h. In short, it runs like this:
(§2)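 Four patient lines of CD133+ GBM neurospheres were screened at several concentrations; hits were retested in those lines plus three slower-growing GBM lines, using 48-hour treatment and ATP-based viability.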

A further experiment relates to astro. Described as above. The note with it: viability, ATP luminescence, 48 h; series mostly up to 45.9 µM. In short, it runs like this: as §2
The target in experiment [2] is Nuclear receptor subfamily 1 group I member 2 (Rattus norvegicus) (UniProt Q9R1A7). Put plainly: qHTS assay for small molecule activators of the rat pregnane X receptor (rPXR) signaling pathway (AID 651751; call rule not given here; note: 0% is about no effect). Conditions: rPXR reporter cells, luciferase (One-Glo), 24 h.
Experiment [3] in a line: qHTS assay for small molecule activators of the human pregnane X receptor (PXR) signaling pathway (AID 720659; call rule not given here; note: 0% is about no effect).
[4] abbreviates: at 45.9 µM (top of the series), tumour line B.
Where [5] appears, read: at 45.9 µM (top of the series), tumour line D.
[6] abbreviates: at 46 µM (top of the series), tumour line A.
Setting [7] is: at 46.1 µM (top of the series), tumour line C.

SMILES strings stand for the structures. Values joined by “and” are separate entries in the source; they are usually repeats but may differ in a detail not shown here. Equal entries are not always repeated. Unmarked numbers belong to inactive results. Results filed as inconclusive are left out. Active and inactive are the calls of the source. Unless noted, calls come from the whole dose curve; as a rule, active = well fitted curve in the direction sought with a large enough effect; inconclusive = small, poorly fitted or top-dose-only effect, or another doubt; inactive = no such curve, though single readings can be large; an effect the other way counts as inactive or inconclusive.

Nuclear receptor subfamily 1 group I member 2 (Rattus norvegicus), sequence (Q9R1A7 whole entry, looked up): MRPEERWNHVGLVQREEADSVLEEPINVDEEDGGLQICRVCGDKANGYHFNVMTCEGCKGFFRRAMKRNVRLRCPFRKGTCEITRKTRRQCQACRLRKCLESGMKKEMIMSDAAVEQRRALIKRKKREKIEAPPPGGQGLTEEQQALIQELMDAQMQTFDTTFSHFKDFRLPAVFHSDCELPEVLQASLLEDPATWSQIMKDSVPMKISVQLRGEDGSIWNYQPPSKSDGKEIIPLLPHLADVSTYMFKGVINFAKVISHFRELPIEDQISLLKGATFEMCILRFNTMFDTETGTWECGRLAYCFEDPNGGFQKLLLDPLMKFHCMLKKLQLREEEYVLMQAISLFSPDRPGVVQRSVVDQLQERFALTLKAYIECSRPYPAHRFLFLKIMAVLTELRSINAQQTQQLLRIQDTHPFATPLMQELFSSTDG

In the case of `CCC(C)(C)c1ccc(O)cc1`, the Potency entry in the experiment on WaGa, in the experiment with C33A, with Es-2, in the experiment on HeLa, in the experiment with OV90 and with PA-1 was “inactive” throughout. Also, the Potency entry in the experiment on Tov-21-G, in the experiment with Tov112D and with astro was “inactive” each time. Also, the outcome in the experiment on CAOV3, in the experiment on CASKI, in the experiment with Hek293T, in the experiment with JEG-3 and with SKOV3 was inactive. The activity, negative = cell killing in [1] (setting [4]) is -7.41%; in [1] (setting [5]), 13.4%; in experiment [1] (setting [6]) it was -14.1%; in experiment [1] (setting [7]), -3.53%. Besides, the max response in experiment [2] is 1.88% and -0.811%.

Take `O=C1c2ccccc2C(=O)C1C(=O)C(c1ccccc1)c1ccccc1`: the Potency with WaGa was 23.7 µM (active). Besides, the Potency result with C33A, with Es-2, with HeLa, in the experiment with OV90, in the experiment with PA-1 and in the experiment with Tov-21-G was “inactive” each time. Moreover, in the experiment with Tov112D, the Potency entry is “inactive”. Besides, the call (in the experiment on CAOV3; in the experiment on CASKI; in the experiment with Hek293T; in the experiment on JEG-3; in the experiment with SKOV3; in experiment [3]) was inactive. For the same molecule, the activity, negative = cell killing in experiment [1] (setting [4]) is -21.4%; in experiment [1] (setting [5]), -28.8%; in experiment [1] (setting [6]), -53.7%; in experiment [1] (setting [7]), -30.6%.

Consider `CCOC(=O)CC(SP(=S)(OC)OC)C(=O)OCC` (stereo not drawn), for which the Potency entry in the experiment on WaGa, in the experiment on C33A, in the experiment with Es-2, in the experiment on HeLa, in the experiment with OV90 and in the experiment on PA-1 was “inactive” throughout. Moreover, the Potency result in the experiment on Tov-21-G and in the experiment with Tov112D was “inactive” throughout. In addition, the molecule was classed as inactive (in the experiment with CAOV3; with CASKI; with Hek293T; with JEG-3; in the experiment on SKOV3; in [3]). In addition, the activity, negative = cell killing in [1] (setting [4]) is -14.8%; in experiment [1] (setting [6]) it was -27.3%; in experiment [1] (at 91.6 µM (top of the series), tumour line B), -2.57%; in experiment [1] (at 91.6 µM (top of the series), tumour line D), -14%. Besides, the max response in experiment [2] is -0.753% and 0.726% and 3.47%.

Consider `Cc1ncsc1CCCl`, for which the Potency result with WaGa, in the experiment with C33A, in the experiment with Es-2, with HeLa, in the experiment with OV90 and with PA-1 was “inactive” throughout. The Potency result in the experiment with Tov-21-G, in the experiment with Tov112D and in the experiment on astro was “inactive” throughout. Further, the result with CAOV3, in the experiment on CASKI, with Hek293T, with JEG-3 and in the experiment with SKOV3 was inactive. Also, the activity, negative = cell killing in experiment [1] (setting [4]) was -10.2%; in experiment [1] (setting [5]), -8.99%; in experiment [1] (setting [6]) it was 4.91%.

In the case of `O=c1[nH]oc2c1CCNC2`, the Potency entry in the experiment with WaGa, in the experiment with C33A, with Es-2, with HeLa, in the experiment with OV90 and in the experiment with PA-1 was “inactive” each time. Moreover, the Potency entry in the experiment on Tov-21-G, in the experiment with Tov112D and in the experiment on astro was “inactive” in each case. For the same molecule, the molecule was called inactive in the experiment on CAOV3, in the experiment with CASKI, in the experiment on Hek293T, in the experiment with JEG-3 and in the experiment with SKOV3. Also, the activity, negative = cell killing was -19.5% in experiment [1] (setting [4]), -5.63% in experiment [1] (setting [5]) and -27.4% in experiment [1] (setting [6]).

Regarding `CN1C(=O)NC(=O)C(C)(C2=CCCCC2)C1=O` (stereo not drawn), the Potency entry in the experiment with WaGa, in the experiment on C33A, in the experiment with Es-2, in the experiment with HeLa, in the experiment with OV90 and with PA-1 was “inactive” throughout. Further, the Potency entry in the experiment with Tov-21-G, in the experiment with Tov112D and with astro was “inactive” in each case. Also, the outcome in the experiment on CAOV3, with CASKI, in the experiment on Hek293T, with JEG-3 and in the experiment on SKOV3 was inactive. The activity, negative = cell killing in [1] (setting [4]) is 16.4% and -21.6%; in experiment [1] (setting [5]), 3.59% and 4.39%; in [1] (setting [6]), 3.99%.

Turning to `O=c1oc2ccccc2c(O)c1Cc1c(O)c2ccccc2oc1=O`, the Potency result in the experiment on WaGa, in the experiment on C33A, in the experiment with Es-2, in the experiment with HeLa, in the experiment on OV90 and in the experiment with PA-1 was “inactive” throughout. The Potency result with Tov-21-G and in the experiment with Tov112D was “inactive” in each case. Further, the outcome with CAOV3, in the experiment on CASKI, with Hek293T, in the experiment with JEG-3 and in the experiment with SKOV3 was inactive. In addition, the activity, negative = cell killing in experiment [1] (at 21.2 µM (top of the series), tumour line B) was -21.7%; in experiment [1] (at 21.2 µM (top of the series), tumour line D), -20.9%; in [1] (at 21.3 µM (top of the series), tumour line A) it was -20.4%.

(Values after PubChem BioAssay (NCATS).)
